# Rows were chosen to be rich in hits. Some 1.4% of all compounds tested hit in one or more screens of this group.
# MmCpn inh – inhibitors of Methanococcus maripaludis chaperonin TRiC (MmCpn). purified Mm-Cpn ATPase, ADP Transcreener TR-FRET. Potency, µM (highest dose often 76.9 µM), for inactives: at the top dose activity, negative = inhibition, most hits filed as inhibitors. hit rate 0.031% among 330,000. AID 504842; active = well fitted inhibition curve with a large enough effect; note: potency is the fitted concentration of half-maximal effect; % is set by controls: 0 for no effect and ±100 for the full control effect; nearly all actives have a fitted effect of over 80% in size
#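 Purified archaeal Mm-CPN (25nM final) preincubated 10 min at 37degC with compound, then 10uM ATP for 30 min at 37degC; ADP measured by HTRF Transcreener TR-FRET; buffer 30 mM TRIS pH 7.4, 100mM KCl, 5mM MgCl2, 1mM DTT.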
# KCNH2 3.1 inh – KCNH2 3.1 (human) potassium channel inhibition. activity change, % (tested at about 1.8 µM). hit rate 0.95% among 340,000. U2OS KCNH2 3.1, thallium flux FluxOr; active compounds read low. AID 720553;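 active = maximum activity change below -70%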;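 note: thallium influx rate constant from kinetic fluorescence after stimulation buffer; % is set by controls: 0 for no effect and ±100 for the full control effect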
#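 Normalized rate constant (relative to positive and negative DMSO controls) derived from a 2 min kinetic fluorescence read after stimulation; U2OS cells expressing the 3.1 isoform via virus at 1.77 x 10^8 /mL.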
# hERG WT inh – inhibitors of human wildtype KCNH2 potassium channel; hit rate 0.37% among 340,000; U2OS, BacMam KCNH2, thallium flux FluxOr; active compounds read low; AID 720551; Q12809; activity change, % at 1.84 µM;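 active = maximum activity change below -70%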; note: % is set by controls: 0 for no effect and ±100 for the full control effect
#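 U2OS cells were transduced with wild-type KCNH2 virus (2.03 x 10^8 / mL) for 4 h at room temperature, then cultured overnight at 37 C. Thallium flux was read with FluxOr dye. Rate constants were normalized to DMSO controls.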
# Rango complex inh – prevents formation of the Rango-importin beta complex | Q14974 | AID 540263 | hit rate 0.031% among 340,000 | Rango CFP/YFP FRET sensor + importin beta, 45 min | Potency, µM (highest dose often 92.2 µM), for the others: top-dose inhibition of complex formation;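 note: potency is the fitted concentration of half-maximal effect; 0% = DMSO wells and 100% = buffer wells lacking importin beta; nearly all actives have a fitted effect of over 15% in size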
#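 FRET biosensor Rango (snurportin 1 IBB between N-terminal EYFP and C-terminal Cerulean), 50 nM in PBS/1 mM DTT/0.02% Tween-20/0.1% BSA, preincubated 5 min RT with compound; 0.125 microM importin beta added, 45 min RT, CFP/YFP FRET ratio read.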
# Rango release inh – inhibitors of RanGTP-induced Rango-importin beta complex dissociation; O95149+P62826; Biochemical FRET Rango-importin beta, RanGTP-induced dissociation; Potency, µM (series often up to 46.1 µM), for the others: at the highest dose activity change, negative = inhibition; hit rate 0.071% among 340,000; AID 540253; note: potency is the fitted concentration of half-maximal effect; % of control where 0% means no effect; nearly all actives have a fitted effect of over 45% in size
#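 Compounds sat 5 min at room temperature with 0.1 uM Rango biosensor plus 0.25 uM importin beta, then FRET pre-read. RanGTP-RCC1 (0.6 uM Ran, 2mM GTP, 0.2 uM RCC1) added for 45 min, and the CFP/YFP post-read measured blocked complex dissociation.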
# CCT chaperon mod – cytosolic chaperonin activity modulation. purified chaperonin ATPase assay, HTRF ADP detection, 30 min. activity change, % (test concentration not listed), hits read low. hit rate 0.3% among 360,000. AID 651819; in the data active = activity change below about -30%; note: % is set by controls: 0 for no effect and ±100 for the full control effect
#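 First, chaperonin was dispensed at 40 nM or 20 nM final depending on batch activity. Next, compounds were pinned at 76 uM and ATP added at 10 uM. After 30 min at 37 °C, ADP detection reagents ran 30 min at ambient temperature.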
# An asterisk follows results filed as active; ? = inconclusive; . = no result given. Unless noted, calls come from the whole dose curve.
SMILES,MmCpn inh,KCNH2 3.1 inh,hERG WT inh,Rango complex inh,Rango release inh,CCT chaperon mod
O=C(c1ccc([N+](=O)[O-])cc1)N1CCN(C(=O)c2cccnc2)CC1,1%,0,6,0%,-3%,-2
O=S1c2ccccc2Oc2ccccc21,.,9,-1,-3%,20%,-1
COc1ccccc1Nc1nc(N)nc(CN2CCN(c3ccccc3F)CC2)n1,2%,-19,21,0%,-2%,-2
COc1ccc(C)cc1NC(=O)CN1CCN(C/C=C/c2ccccc2)CC1,-2%,-102*,-98*,1%,-17%,-2
CCn1cc(C2=NC(C)CO2)c2ccccc21 (centres undefined),1%,-71*,-7,-2%,-3%,0
CC1CC(C)CN(CCOc2ccc(Br)cc2)C1 (centres undefined),3%,-96*,3,-1%,4%,3
COc1cc2c(OC(C)=O)c3c(c(-c4ccc5c(c4)OCO5)c2cc1OC)C(=O)OC3,.,-14,7,?,16µM*,0
CCOc1ccc(CN(C)C(=O)c2ccc(NC(=O)CC3SC(N4CCCC4)=NC3=O)cc2)cc1 (centres undefined),0%,-35,-13,1%,-2%,0
O=C(CSc1n[nH]c(=O)n1Cc1ccco1)Nc1ccccc1,0%,-29,7,1%,6%,-2
Cc1cc(=O)n2c(C(=O)Nc3ccc(C)c(C)c3)c(C(=O)Nc3ccccc3)sc2n1,0%,-7,7,2%,-4%,0
O=C(c1ccccc1)c1ccc(OCCOCCN2CCN(Cc3ccccc3)CC2)cc1,-3%,-10,-140*,-2%,11%,-1
COc1ccccc1N1CCCSC1=Nc1ccccc1,.,7,11,.,.,2
COc1ccc(CN(C)C(C)C(=O)Nc2ccc([N+](=O)[O-])cc2Cl)cc1OC (centres undefined),0%,-85*,0,1%,1%,1
OC[C@H]1O[C@@H](c2nc(-c3cccc4ccccc34)no2)[C@H](O)[C@@H]1O,.,.,.,.,.,-1
COC(=O)CCC(=O)OC1(C)C(=O)C2=CN(c3ccccc3)C(c3ccc(OC)cc3)=CC2=C(Br)C1=O (centres undefined),.,0,-17,?,16µM*,1
COCCCn1c(=O)c2ccccc2n(Cc2ccc(C)cc2)c1=O,1%,-123*,7,-3%,-7%,-2
NC(=O)c1nsc(C(=O)N(CC(=O)NC2CCCCC2)Cc2ccc(F)cc2)c1N,3%,7,1,-3%,-1%,2
Cc1cccc(N2CCN(CC(O)COCc3cccs3)CC2)c1C (centres undefined),0%,-98*,-80*,3%,8%,-3
O=C(COc1ccc(Br)cc1)NCC1COc2ccccc2O1 (centres undefined),0%,-2,-11,6%,-1%,-1
CCOc1cc(S(=O)(=O)N2CCN(c3ccc(F)cc3)CC2)c(OCC)cc1-n1cnnn1,1%,-79*,-76*,2%,10%,1
Cc1ccc(C(C)C)c(OC(=O)/C=C/c2ccccc2)c1,0%,-91*,-12,-4%,0%,3
CC(C)N(CCCNC(=O)c1ccc(CS(=O)(=O)c2c(Cl)cccc2Cl)o1)Cc1ccccc1,-3%,-1,24,-1%,2%,-2
CN(C)c1ccc(C=c2c3ccccc3n3c2cc(-c2ccc(Cl)cc2)[n+]3C)cc1,.,-191*,-207*,?,?,-2
Cc1ccc(NC(=O)c2c(C(=O)Nc3ccccc3)sc3nc(C)cc(=O)n23)cc1,-5%,-103*,4,0%,-4%,-1
Cc1ccc(C(=O)C2(C)C3c4cc(Br)ccc4OC(=O)C32C(=O)c2ccco2)cc1 (centres undefined),-2%,-114*,-12,0%,7%,0
Nc1nc(CN2CCN(Cc3ccccc3)CC2)nc(Nc2ccccc2)n1,1%,-40,43,4%,9%,0

# Compound activity as filed in PubChem.
